{"source": "PubChem BioAssay (Tox21)", "note": "Results filed as inconclusive are left out. Values without a mark were called inactive. Activity calls are given as the source filed them. Calls come from the whole dose curve. % is set by controls: 0 for no effect and ±100 for the full control effect.", "data": [{"experiment": "cAMP Responsive Elements (CRE) small molecule agonists, cell-based qHTS assay (AID 1963590)", "conditions": "CRE-bla HEK293T, beta-lactamase FRET ratio, 3 h; series mostly up to 92.4 µM; activation: at the top concentration", "text": "U.S. Tox21 Program National Center for Advancing Translational Sciences [NCATS] Division of Preclinical Innovation [DPI] U.S. Environmental Protection Agency [EPA] National Institutes of Environmental Health Sciences [NIEHS] National Toxicology Program [NTP] U.S. Food and Drug Administration [FDA] Tox21 Assay Overview: CREB (cyclic-AMP Responsive Element Binding Protein) is a cellular transcription factor. It binds to certain DNA sequences called cAMP Responsive Elements (CRE) and regulates the transcription of the genes. […] This cell line can be used to find agonists/antagonists of the cyclic AMP signaling pathway. The activation of the report gene under culture conditions can be detected by fluorescence intensity. This cell line has been used to screen the Tox21 10K compound library to identify agonists that induce oxidative stress.\nTox21 Assay Protocol Summary: CRE-bla Hek 293T cells were suspended in assay medium (DMEM containing 10% dialyzed FBS, 0.1 mM NEAA, 1 mM sodium pyruvate and 25 mM HEPES) and dispensed at 2,000 cells/5 uL /well into 1536-well black wall/clear bottom plates using a Multidrop Combi (ThermoFisher Scientific, Waltham, MA) dispenser. After the assay plates were incubated at 37 C/5% CO2 for 18 hrs, 23 nL of compounds dissolved in DMSO, positive controls or DMSO only was transferred to the assay plate by a pintool workstation (Kalypsys, San Diego, CA). After the plates were incubated at 37 C/5% CO2 for 3 hrs, 1 uL of LiveBLAzer B/G FRET substrate (Invitrogen, Carlsbad, CA) was added to each well using Bioraptr Flying Reagent Dispenser (FRD, Aurora Discovery, San Diego, CA). The plates were incubated at room temperature for 2 h.", "values": [{"molecule": "CC(C)CO", "activation": "-0.202%"}, {"molecule": "CC(C)CCCCCCOC(=O)C1CCCCC1C(=O)OCCCCCCC(C)C", "note": "(stereo not given)", "activation": "0.0363%"}, {"molecule": "Cc1ccc(O)c(O)c1", "activation": "0.273%"}, {"molecule": "O=C=Nc1ccc(Cl)c(Cl)c1", "activation": "0.0579%"}, {"molecule": "Cc1c[nH]c(=S)[nH]c1=O", "activation": "-1.08%"}, {"molecule": "CCOc1ccccc1OCCN[C@H](C)Cc1ccc(OC)c(S(N)(=O)=O)c1", "activation": "-1.24% [at 42.5 µM]"}, {"molecule": "C[C@H](CS)C(=O)N1CCC[C@H]1C(=O)O", "activation": "-0.521% [at 42.5 µM]"}, {"molecule": "CN1CCC(=C2c3ccccc3CCc3cccnc32)CC1", "activation": "1.58% [at 42.5 µM]"}, {"molecule": "O=C(N[C@H](CO)[C@H](O)c1ccc([N+](=O)[O-])cc1)C(Cl)Cl", "activation": "-1.46%"}, {"molecule": "CC1=CC(=O)/C(=C(/C)O)C(=O)O1", "activation": "1.2%"}, {"molecule": "CO[Si](OC)(c1ccccc1)c1ccccc1", "activation": "0.986%"}, {"molecule": "CSc1c(Cl)c(Cl)c(Cl)c(Cl)c1Cl", "activation": "0.0725%"}, {"molecule": "CCCCCCOC(=O)CC(CC(=O)OCCCCCC)(OC(=O)CCC)C(=O)OCCCCCC", "activation": "-1.94%"}, {"molecule": "O=CO", "activation": "0.47% [at 8.39 µM]"}, {"molecule": "CCCC(CCC)(C(=O)OCC)C(=O)OCC", "activation": "0.494% [at 42.5 µM]"}, {"molecule": "CCCCOCCOCCOCc1cc2c(cc1CCC)OCO2", "activation": "3.6% [at 42.5 µM]"}, {"molecule": "C=C(C)C(=O)OCC", "activation": "0.64%"}, {"molecule": "CC(C)c1ccc2cc(C(C)C)ccc2c1", "activation": "-1.77%"}, {"molecule": "CC(C)OC(=O)OCOP(=O)(CO[C@H](C)Cn1cnc2c(N)ncnc21)OCOC(=O)OC(C)C", "activation": "0.681% [at 42.5 µM]"}, {"molecule": "CC1(C)CC(=O)CC(C)(C)N1", "activation": "0.252%"}, {"molecule": "C=C(C)C(=O)OCCCCCCCCCC", "activation": "8.31%"}, {"molecule": "c1ccc2sc(SSc3nc4ccccc4s3)nc2c1", "activation": "-0.0759% [at 19 µM]"}, {"molecule": "COC(C)(C)CC(C)=O", "activation": "-0.104%"}, {"molecule": "Cn1c(=O)c2c(ncn2CC2OCCO2)n(C)c1=O", "activation": "-0.746% [at 42.5 µM]"}, {"molecule": "CN1C(CSCC(F)(F)F)Nc2cc(Cl)c(S(N)(=O)=O)cc2S1(=O)=O", "note": "(stereo not given)", "activation": "0.296% [at 42.5 µM]"}, {"molecule": "CC(C)[C@H]1CC[C@H](C)C[C@@H]1O", "activation": "0.538%"}, {"molecule": "CC1=CCCC(C)(C)C12CCC(C)O2", "note": "(stereo not given)", "activation": "-0.579%"}, {"molecule": "CCCC(=O)OCCC(C)CCC=C(C)C", "note": "(stereo not given)", "activation": "1.14%"}, {"molecule": "CC(C)=CC(C)(C)C", "activation": "0.306%"}, {"molecule": "CN(C)C(=N)N=C(N)N", "Potency": "inactive"}, {"molecule": "CC(CC=O)CCCC(C)(C)O", "note": "(stereo not given)", "activation": "-0.21%"}, {"molecule": "Cc1cc(C)c(C)c(C)c1", "activation": "0.204%"}, {"molecule": "OC/C(Br)=C(\\Br)CO", "activation": "0.606%"}, {"molecule": "CC(=O)Oc1ccc2c(c1)CC[C@@H]1[C@@H]2CC[C@]2(C)[C@@H](O)CC[C@@H]12", "activation": "0.941% [at 42.5 µM]"}, {"molecule": "CC(C)(C)C1CCCCC1=O", "note": "(stereo not given)", "activation": "0.507%"}, {"molecule": "C[Si](C)(C)O[Si](O)(O)O", "activation": "0.191%"}, {"molecule": "N[C@@H](CS)C(=O)O", "activation": "-0.526%"}, {"molecule": "CCCc1ccc(OC)cc1", "activation": "0.792%"}, {"molecule": "CC(=O)Nc1ccccc1O", "activation": "0%"}, {"molecule": "CC(=O)Nc1ccc(S(=O)(=O)Cl)cc1", "activation": "-0.435%"}]}]}
